The values that follow come from ChEMBL document CHEMBL1157539, “Thousands of chemical starting points for antimalarial lead identification” (Nature, 2010).

SMILES strings stand for the structures.

What all share (assay type): functional
Experiment [1] relates to Plasmodium falciparum. Briefly: GSK_TCMDC: Inhibition of Plasmodium falciparum 3D7 in whole red blood cells, using parasite LDH activity as an index of growth. Test compounds present at 2uM.
Experiment [2] relates to Plasmodium falciparum. The experiment can be described thus: GSK_TCMDC: Inhibition of Plasmodium falciparum Dd2 in whole red blood cells, using parasite LDH activity as an index of growth. Test compounds present at 2uM.
In another experiment the test system is HepG2. Briefly: GSK_TCMDC: Percent inhibition of human HepG2 cell line. Test compounds present at 10uM.

As for `CCN(CC)CCNC(=O)/C(=C/C=C/c1cc2cc(Cl)c(Cl)cc2[nH]1)OC`, the Inhibition is 88% in the experiment on Plasmodium falciparum [1], 31% with Plasmodium falciparum [2] and 30% with HepG2.
Consider `Cl.O=C(/C=C/c1ccc(F)cc1)NC1CCC(CCN2CCc3ccc(-n4cccn4)cc3CC2)CC1` (centres undefined), for which the figures for the Inhibition in the experiment on Plasmodium falciparum [1], with Plasmodium falciparum [2] and in the experiment on HepG2 were 89%, 16% and 23%, respectively.
For `Cc1ccc2sc(N(CCCn3ccnc3)C(=O)c3ccco3)nc2c1C.Cl` the same measures were 93%, 98% and 9%.
For `CN(C)c1ccc(CN2CCC(NC(=O)c3ccc(-c4cccc(Cl)c4)s3)CC2)cc1.O=C(O)C(F)(F)F`, the Inhibition in the experiment with Plasmodium falciparum [1] worked out at 93%; in the experiment with Plasmodium falciparum [2] it was 44%; in the experiment on HepG2, 65%.
As for `COCc1ccc(CN2CCC(C(=O)Nc3ccc(-c4nc5ccccc5[nH]4)cc3)CC2)o1`, the values for the Inhibition in the experiment with Plasmodium falciparum [1], in the experiment on Plasmodium falciparum [2] and in the experiment on HepG2 were 97%, 13% and 13%, respectively.
In the case of `CCNc1cc(C(=O)N[C@@H](Cc2ccccc2)[C@H](O)CNCc2cccc(-n3ccnc3)c2)cc(N2CCCC2=O)c1.O=C(O)C(F)(F)F`, the Inhibition in the experiment on Plasmodium falciparum [1] came to 99%; in the experiment on Plasmodium falciparum [2] it was 96%; in the experiment with HepG2, 1%.
In the case of `O=C(CCC1CCCC1)N(Cc1ccc(-c2ccc(CNCCc3ccccn3)cc2)cc1)CC1CCCCN1.O=C(O)C(F)(F)F` (centres undefined), the Inhibition in the experiment on Plasmodium falciparum [1] is reported as 95%; in the experiment on Plasmodium falciparum [2], 69%; in the experiment with HepG2, 32%.
Regarding `CN(C)Cc1c(O)ccc2oc(Cc3ccccc3)cc12.Cl`, the figures for the Inhibition in the experiment on Plasmodium falciparum [1], with Plasmodium falciparum [2] and in the experiment on HepG2 were 99%, 94% and 0%, respectively.
Regarding `Cc1cccc2nc(C(=O)Nc3nc(CN4CCC(C)CC4)cs3)cn12`, the Inhibition in the experiment with Plasmodium falciparum [1] amounted to 94%; in the experiment with Plasmodium falciparum [2] it was 80%; in the experiment with HepG2 it was 0%.
For `CC(C)CCN1CCC(Oc2cccc(NC(=O)c3ccc(C(F)(F)F)cc3)c2)CC1.O=C(O)C(F)(F)F`, in that order: 98%, 6% and 39%.
Turning to `CN(C(=O)c1ccc(Br)cc1)c1ccccc1[N+](=O)[O-]`, the values for the Inhibition in the experiment on Plasmodium falciparum [1], in the experiment with Plasmodium falciparum [2] and with HepG2 were 96%, 0% and 3%, respectively.
As to `CCC1CN2CCc3c([nH]c4ccc(OC)cc34)C2CC1CC1NCCc2cc(OC)c(OC)cc21.Cl` (centres undefined), the Inhibition with Plasmodium falciparum [1] is 100%; in the experiment with Plasmodium falciparum [2], 21%; in the experiment with HepG2, 17%.
In the case of `CCn1ccc2c(N3CCCCS3(=O)=O)cc(C(=O)N[C@@H](Cc3ccccc3)[C@H](O)CNC(C)(C)CCCC(C)C)cc21`, the Inhibition stood at 96% with Plasmodium falciparum [1], 98% with Plasmodium falciparum [2] and 23% in the experiment on HepG2.
Regarding `O=C(N[C@H](CC1CCCCC1)C(=O)NC1CCCc2ccccc21)c1ccc(O)c(-c2cccc([N+](=O)[O-])c2)c1` (some centres undefined), the Inhibition in the experiment on Plasmodium falciparum [1] is on record as 99%; in the experiment on Plasmodium falciparum [2], 98%; in the experiment on HepG2, 0%.
Turning to `O=C(Nc1ccc(Cl)cc1)Nc1cccc(CCNCc2ccccc2)c1.O=C(O)C(F)(F)F`, the Inhibition was 100% in the experiment with Plasmodium falciparum [1], 12% in the experiment on Plasmodium falciparum [2] and 16% in the experiment on HepG2.
Regarding `CC(C)Oc1cc(-c2ccc(S(C)(=O)=O)cc2)nc(N(Cc2cccc(F)c2F)Cc2cccc(F)c2F)n1`, the Inhibition with Plasmodium falciparum [1] came out at 100%; with Plasmodium falciparum [2], 99%; in the experiment with HepG2, 10%.
Consider `Fc1ccc2[nH]c(-c3ccc(-c4ccc(CNCCc5cccnc5)cc4)s3)nc2c1.O=C(O)C(F)(F)F`, for which the Inhibition with Plasmodium falciparum [1] came out at 100%; in the experiment on Plasmodium falciparum [2], 99%; in the experiment on HepG2, 40%.
For `COc1cccc(Nc2nccc(-c3c(-c4cccc(NC(=O)c5c(F)cccc5F)c4)nn4ccccc34)n2)c1`, the Inhibition is reported as 98% with Plasmodium falciparum [1], 98% with Plasmodium falciparum [2] and 35% in the experiment on HepG2.
In the case of `CCCN1CCN(CCNC(=O)c2cccc(Nc3nccc(Nc4ccc(Oc5ccccc5)cc4)n3)c2)CC1`, the Inhibition in the experiment on Plasmodium falciparum [1] was found to be 99%; in the experiment on Plasmodium falciparum [2], 96%; in the experiment with HepG2, 56%.
For `COc1ccc2ccccc2c1CCCCN1CCN(CC(c2ccc(F)cc2)N2CCN(C(C)C)CC2)CC1.Cl` (centres undefined) the same measures were 100%, 83% and 92%.
For `COc1ccc2c(=NN=Cc3ccc(F)cc3)cc(C)[nH]c2c1` the same measures were 100%, 99% and 4%.
Consider `CCn1c(C)c(C)c2cc(C(=O)Nc3ccon3)ccc21`, for which the Inhibition in the experiment with Plasmodium falciparum [1] came to 95%; in the experiment with Plasmodium falciparum [2] it was 93%; in the experiment with HepG2, 3%.
Turning to `CN(C)Cc1ccc(-c2ccc3c(Nc4ccc(Oc5ccccn5)cc4)ccnc3c2)o1`, the Inhibition with Plasmodium falciparum [1] is 100%; in the experiment on Plasmodium falciparum [2] it was 100%; with HepG2 it was 18%.
For `CC1(C)N=C(N)N=C(N)N1c1ccc(Cl)c(Cl)c1.Cl`, the Inhibition with Plasmodium falciparum [1] is 95%; in the experiment on Plasmodium falciparum [2], 56%; in the experiment with HepG2, 67%.
For `Cc1cc(C(=O)CN2C(=O)NC3(CCCc4ccccc43)C2=O)c(C)n1Cc1ccc(F)cc1` (centres undefined) the same measures were 92%, 53% and 4%.
For `CCCCCCC(N)c1ccc(OCCCOc2ccc(C(N)CCCCCC)cc2)cc1.Cl` (centres undefined) the same measures were 88%, 70% and 100%.
Regarding `I.N=C(N)NCC=C(c1ccccc1)c1ccccc1`, the Inhibition was 94% in the experiment with Plasmodium falciparum [1], 83% with Plasmodium falciparum [2] and 9% with HepG2.
On to `Cc1cc(C)cc(NC(=S)NCCCCN2CCN(c3cccc(Cl)c3)CC2)c1`, for which the results for the Inhibition with Plasmodium falciparum [1], with Plasmodium falciparum [2] and in the experiment on HepG2 were 88%, 13% and 11%, respectively.
